Experimental data published in the OligoGym collection.

The sequences below were run against ITGAM (assay: pooled miR-30 sensor sort-seq; sequence = guide strand). Conditions: shRNA.
Note: reference of the scale not given here.

Row | Sequence | sensor-assay potency score (higher = more potent)
1 | TTCCTTGCCTTTCACCACCTGA | -0.688
2 | TTCATGTCTGAATCCACTCTGG | 0.203
3 | TATTGATGCTGCATGACCCGAC | 0.154
4 | TTAGAGTCTACATCAAACGTGA | 0.224
5 | TTCTCTTGGAAGGTCATTGCGT | -0.213

These sequences were tested against ITLN1 in the same assay as above. Conditions: shRNA.

Row | Sequence | sensor-assay potency score (higher = more potent)
6 | TGAACTGAACAAATCCCGCAGT | 0.114
7 | TAACATTCTAGCTACTGGGTAA | -0.292
8 | TTCGTCTTTGATTTCCTTGCAG | 0.319
9 | TTGTCAGTCCAACACTTTCCTT | -1.43
10 | TTCCATATCCACTCCAATCAAA | -1.07
11 | TTAGCCTCATCTGTACTCCATC | -0.855
12 | TGCACTAGGACATTCGTCTTTG | -0.456
13 | TCGTCTTTGATTTCCTTGCAGC | -0.887
14 | TGTCAGTCCAACACTTTCCTTC | 0.0274
15 | ATGCACTAGGACATTCGTCTTT | -0.936
16 | TAGACCACAGGGATCACCGGGC | 0.112
17 | TTTCACTGGATATTTCTGGTAG | 0.272

What follows are sequences tested against ITPRIP in the same assay as above. Conditions: shRNA.

Row | Sequence | sensor-assay potency score (higher = more potent)
18 | TTTAGTGTCGTCCTGAGGAAGT | -0.751
19 | TTCAAGTACAGACTGGATCTGG | 0.622
20 | TAAGGCAGCATGAAACACCAAG | -0.493
21 | TTCTTCTGGAGCAAGCTCTTCT | -0.26
22 | TAGGAGGTGCAGTAGGGCCGTC | -0.656
23 | TTGATCTTCAGGGACCCCGGGC | -0.883
24 | TTGGTCTTGCCGCAGATGCAGC | -1.52
25 | TTGAAGGGCATGAACTTCCCTG | 0.113
26 | TTTTCAGTGAACTTTCTCCTGG | -0.029
27 | TGAACGGAACTTGATCTTCAGG | -1.39
28 | TTAGAAGCAGCTTTGGTGCAGA | 0.222
29 | TTGAGCATCTCATAGAAGGAGT | -0.45

These sequences were tested against JAM3 in the same assay as above. Conditions: shRNA.

Row | Sequence | sensor-assay potency score (higher = more potent)
30 | TTCTGAATGAGTGTCTAGCTCT | -0.216
31 | TTTCCTTGCGGTCATTTCGAGC | -1.23
32 | TAGAGTAAGAAGAGTAGTGGTC | 0.457
33 | TAGCAGAGGTATGTGCACGTGC | -0.388
34 | TTGTTGATGAAGTAGCCACGTC | -0.698
35 | TTCATCTTGAATTTTCTTCCAC | 0.166
36 | TTCCACACTTTCAAATTCCTGT | 0.0526
37 | TTGATGAAGTAGCCACGTCTGT | -0.852
38 | TTCACTTGCACAGTTAACTCGA | 0.721
39 | TAAAGGGCTGAGTCTCTCCGTG | -0.394
